Assay results: PubChem BioAssay AID1012 (Sanford-Burnham Center for Chemical Genomics, 2008)
The whole screen tested about 200,000 compounds, of which about 520 (0.26%) were called active. Only a selection was taken, and actives are over-represented in it overall. A number with no mark means an inactive call.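 How the source made its calls: active means tissue-nonspecific alkaline phosphatase inhibition above about 50% at 20 µM in the single-dose screen (limit read from the data); inactive means the rest.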

Molecular target: Alkaline phosphatase, tissue-nonspecific isozyme (Homo sapiens) (UniProt P05186)
Sequence (P05186 whole entry, looked up): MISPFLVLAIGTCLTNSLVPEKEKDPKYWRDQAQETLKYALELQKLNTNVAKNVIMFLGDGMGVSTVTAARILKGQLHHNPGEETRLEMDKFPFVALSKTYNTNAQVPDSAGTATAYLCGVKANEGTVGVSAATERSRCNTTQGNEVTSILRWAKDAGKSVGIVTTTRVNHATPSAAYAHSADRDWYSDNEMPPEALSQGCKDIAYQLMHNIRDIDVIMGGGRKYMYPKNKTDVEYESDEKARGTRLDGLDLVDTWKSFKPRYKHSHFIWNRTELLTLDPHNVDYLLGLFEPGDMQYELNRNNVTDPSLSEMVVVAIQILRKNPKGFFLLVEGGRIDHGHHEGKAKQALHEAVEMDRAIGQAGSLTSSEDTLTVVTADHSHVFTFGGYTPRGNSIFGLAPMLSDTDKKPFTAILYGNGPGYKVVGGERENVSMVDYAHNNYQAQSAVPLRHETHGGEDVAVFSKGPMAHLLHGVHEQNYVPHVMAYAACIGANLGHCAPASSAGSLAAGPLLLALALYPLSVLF
Experiment: human TNAP enzyme inhibitors, primary screen, biochemical, luminescent, no phosphate acceptor, uHTS (AID 1012);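 further: 0% = DMSO negative control and 100% = EDTA positive control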
Conditions: purified TNAP, CDP-star luminescence, 30 min; at 20 µM; hits give high values

Row | Structure (SMILES) | inhibition
1 | C/C(CC(=O)Nc1ccc(Cl)cc1)=N\NC(=O)C(=O)NCCO | -12.4%
2 | CCN(CCn1cccn1)Cc1nc(-c2ccc(C(=O)OC)cc2)no1 | 2.4%
3 | O=C(CN1CCSCC1)N/N=C/c1ccc(Cl)cc1 | -4.4%
4 | Cc1ccccc1C(=O)Nc1ccc(N2CCCCCC2)cc1 | -10.8%
5 | NS(=O)(=O)c1ccc(CNC(=O)c2ccc(Cl)cc2[N+](=O)[O-])cc1 | -22.8%
6 | COc1ccc(NC(=O)COC(=O)c2ccncc2)c(OC)c1 | -9.8%
7 | O=C(/C=C/c1ccc(F)cc1)Nc1cccc(S(=O)(=O)Nc2cccc(C(F)(F)F)c2)c1 | -9.4%
8 | CCOC(=O)C1=C(C)Nc2nc3ccccc3n2C1c1cccs1 (stereo not drawn) | 57.2% (active)
9 | CC(NC(=O)C(=O)NN=C1CCC(C(C)(C)C)CC1)c1ccccc1 (stereo not drawn) | -15%
10 | N=c1c2c3c(sc2ncn1N)CCCC3 | -4.9%
11 | S=c1[nH]nc(-c2cccs2)n1/N=C/c1cccs1 | 36.2%
12 | S=c1[nH]nc(-c2ccco2)n1/N=C/c1ccc(Br)s1 | 58.4% (active)
13 | CC12CCC(C(=O)N(NC(=O)c3ccccc3O)C1=O)C2(C)C (stereo not drawn) | 3.9%
14 | O=C(O)CCn1c(SCc2cc(=O)n3ccccc3n2)nc2ccsc2c1=O | -2.2%
15 | Cc1noc(/C=C/N(C)C)c1S(=O)(=O)N1CCCC(C(=O)NCc2ccco2)C1 (stereo not drawn) | -12%
16 | O=C(C(=O)N1CCc2ccccc2C1)c1c[nH]c2ccccc12 | 61% (active)
17 | CCOC(=O)c1cc2c(=O)[nH]c(C(Cl)(Cl)Cl)nc2o1 | -11%
18 | Cc1cc(C)c(C#N)c(SCC(=O)NN2CC(=O)N(c3ccccc3F)CC2=O)n1 | -6.4%
19 | Nc1ncnc(Nc2cccc(Cl)c2Cl)n1 | -2.3%
20 | O=Cc1ccc(Oc2cccc(C(F)(F)F)c2)nc1 | -8.3%
21 | CCN1CCN(C(=O)c2ccc(CN(c3ccc(C)c(C)c3)S(C)(=O)=O)cc2)CC1 | -5.1%
22 | CC(=O)N1C(C)c2ccccc2C(C)(C)CC12CCCCC2 (stereo not drawn) | 2.5%
23 | CNc1ccc(SC#N)cc1 | -10.5%
24 | Cc1cc(NC(=O)CN2C(=O)NC(C)(CCc3ccccc3)C2=O)no1 (stereo not drawn) | -3%

Row | Structure (SMILES) | inhibition
25 | NS(=O)(=O)c1ccc(NC(=S)NC(=O)c2cccc(Br)c2)cc1 | 57.3% (active)
26 | CCOc1ccc(/C=N/OCC(=O)NCc2cccs2)cc1 | 2.3%
27 | CN(c1ccccc1)S(=O)(=O)c1ccc(Cl)c(C(=O)OCC(N)=O)c1 | -4.4%
28 | CC(=O)NCC(=O)N1CCCC(C(=O)c2ccc3c4c(cccc24)CC3)C1 (stereo not drawn) | -8.9%
29 | Cn1cccc1/C=C1\SC(=O)N(CC(=O)Nc2ccc(F)cc2)C1=O | -0.3%
30 | Clc1ccc(-c2cc(C3CCNCC3)[nH]n2)c(Cl)c1 | 80.1% (active)
31 | CCC(C(=O)Nc1ccc2c(c1)OCCO2)c1ccccc1 (stereo not drawn) | -22.2%
32 | CCCCOc1ccc(N(CC(=O)NC(C)C)C(=O)CCC(=O)Nc2ccccn2)cc1 | -3.6%
33 | CCOC(=O)c1c(NC(=O)C2CCN(S(=O)(=O)c3ccc(Cl)cc3)CC2)sc2c1CCCC2 | -6%
34 | COCc1[nH]nc2c1C(C1C=CCCC1)C(C#N)=C(N)O2 (stereo not drawn) | 14.2%
35 | COc1ccc(N2C(=O)C(O)C2c2ccc(C)cc2)cc1 (stereo not drawn) | -8.2%
36 | C=CCNC(=O)COC(=O)CNC(=O)c1cc(Cl)cc([N+](=O)[O-])c1 | 6.8%
37 | COc1ccc(-c2[nH]ncc2CN(Cc2nccn2C)C(C)C)cc1F | -9.7%
38 | COCCn1c(N)c(N(Cc2ccccc2)C(=O)C2CCCCC2)c(=O)[nH]c1=O | -0.9%
39 | CCOc1ccccc1N1CCN(C(=O)COc2ccc3c(C)cc(=O)oc3c2)CC1 | -11%
40 | CCOC(=O)C1(CCOC)CCN(Cc2ccc(C(=O)OC)cc2)CC1 | -7%
41 | CC(C)C1N=C2c3ccccc3N=C(SCC(=O)c3ccc(O)c(O)c3)N2C1=O (stereo not drawn) | 93.7% (active)
42 | CCN(CCn1cccn1)Cc1cn[nH]c1-c1ccc(OC)cc1F | 58.9% (active)
43 | CCOCCCN(C(=O)Cn1nnc(-c2ccc(OC)c(OC)c2)n1)C(CC)C(=O)NC1CCCC1 (stereo not drawn) | -11.1%
44 | CCOC(=O)NC(=O)C(=CNc1cccc(OC)c1)C(=O)NC(=O)OCC | -10.1%
45 | N#C/C=C(/c1ccc(F)cc1)N1CCOCC1 | -8.3%
46 | CC(C)C(=O)Nc1ccc2c3c(cccc13)CC2 | -18%
47 | CCOc1ccc(C(=O)NC2CCN(CC(=O)NCc3cccs3)CC2)cc1 | -4.7%
48 | CCn1c(SCc2ccccc2)nc2c(c1=O)SCC2 | -14%

Row | Structure (SMILES) | inhibition
49 | CC(C)NC(=O)NCCCCCCS(C)=O (stereo not drawn) | -6.1%
50 | CN(C)CCCN1C(=O)CSC1c1ccc([N+](=O)[O-])cc1 (stereo not drawn) | -4.5%
51 | COc1ccc(Cc2n[nH]c(=S)n2NC(=O)Nc2ccc(C)cc2)cc1 | -16.9%
52 | COc1cccc(NC(=O)CS(=O)(=O)c2cn(CC(=O)N3CCOCC3)c3ccccc23)c1 | -14.3%
53 | CS(=O)(=O)n1nc(-c2ccccc2)nc1NCc1ccco1 | -1.5%
54 | Cc1ccccc1OCCOc1ccc([N+](=O)[O-])cc1/C=N/n1cnnc1 | -2.8%
55 | COC(=O)C1=CN(Cc2ccc(OC)c(OC)c2)C=C(C(=O)OC)C1c1cccs1 | -7.4%
56 | COc1ccc(N2C(=O)CC(Nc3ccc(F)cc3)C2=O)c([N+](=O)[O-])c1 (stereo not drawn) | -5.2%
57 | CC1Cc2ccccc2N1C(=O)CSc1nnc(-c2ccc(S(=O)(=O)N3CCCC3)cc2)n1C (stereo not drawn) | -5.8%
58 | Clc1ccc(-c2ncc3ccccn23)c(Cl)c1 | -7.2%
59 | COCC(=O)Nc1cc(C(=O)OC)cc(C(=O)OC)c1 | -4.5%
60 | O=C(COC(=O)c1cnccn1)Nc1cccc2ccccc12 | -10%
61 | CCc1[nH]nc(C(=O)N2CCCC(CNS(=O)(=O)c3cccs3)C2)c1C (stereo not drawn) | 61.5% (active)
62 | NS(=O)(=O)c1ccc(NC(=S)NC(=O)c2cccnc2)cc1 | -3.6%
63 | O=C(NNC(=S)NC1CCCCC1)c1ccccc1Cl | -122%
64 | COc1cccc(N(C(=O)C2COc3ccccc3O2)C(C(=O)NC2CCCCC2)c2ccc(O)cc2)c1 (stereo not drawn) | 0.9%
65 | Cc1ccc(NC(=O)C2CCCN(S(=O)(=O)c3c(C)noc3C)C2)c(C)c1 (stereo not drawn) | -3.2%
66 | CCCCNC(=O)N1CCN(S(C)(=O)=O)CC1 | -6.4%
67 | Cc1ccc(CN2CCN(Cc3cn(C)nc3-c3ccccc3)CC2CCO)o1 (stereo not drawn) | -8.9%
68 | CCS(=O)(=O)n1nc(-c2ccccc2)nc1SCc1ccccc1 | 61.1% (active)
69 | COc1ccc(S(=O)(=O)NCC2CCCN(C(=O)c3occc3C)C2)cc1 (stereo not drawn) | -4.9%
70 | COc1ccccc1Oc1nc(-c2cccnc2)nc2ccccc12 | -4.1%
71 | Cc1c(CCO)sc[n+]1CC(=O)OC12CC3CC(CC(C3)C1)C2 | 55.5% (active)
72 | COCCCN(C(=S)Nc1c(C)cc(C)cc1C)C(C)c1ccncc1 (stereo not drawn) | -17.6%

Row | Structure (SMILES) | inhibition
73 | COc1cc(N/C=C2\CC(=O)NC(C)=C2C#N)cc(OC)c1OC | -1.1%
74 | COc1ccccc1-c1nc(SC)n[nH]1 | 63.7% (active)
75 | Cc1c(CCOC(=O)CC23CC4CC(CC(C)(C4)C2)C3)sc[n+]1Cc1ccc([N+](=O)[O-])cc1 | -6.1%
76 | Cc1ccccc1CC1(CO)CCCN(C(=O)c2cc(-c3ccccc3)no2)C1 (stereo not drawn) | -4.5%
77 | Cc1cc2c(cc1C)[n+](C)cn2CC(O)COCC1CC=CCC1 (stereo not drawn) | -9.6%
78 | Cc1ccc(C(=O)NC(=S)Nc2ccc3[nH]c(=O)[nH]c3c2)cc1C | -9.4%
79 | C#CCOCCOCCOCCNc1nc(N2CCN(C(=O)[C@H](CCC(=O)O)n3cc(C(N)CO)nn3)CC2)nc(N2CCN(C(=O)[C@H](Cc3ccc(O)cc3)n3cc(C(N)[C@H](C)CC)nn3)CC2)n1 (stereo partly drawn) | -7.8%
80 | CN(C(=O)CSc1nncc2ccccc12)C1CCCCC1 | -7.3%
81 | COc1ccc(N2C(=O)CC(Sc3n[nH]c(-c4ccc(C)cc4)n3)C2=O)cc1 (stereo not drawn) | 43.8%
82 | CCCCN(C)c1ccc([N+](=O)[O-])cc1 | 13.3%
83 | O=C(O)C1C2C=CC(O2)C1C(=O)NCCc1cccc(Cl)c1 (stereo not drawn) | -9.5%
84 | COc1ccc(-c2nc(CN3CCN(c4ncccn4)CC3)c(C)o2)cc1C | -13.8%
85 | COc1cccc(NC(=S)NC(=O)c2c(Cl)c(C)nn2C)c1 | 12.5%
86 | CCCc1[nH]nc2c1C(c1ccc(Br)s1)C(C#N)=C(N)O2 (stereo not drawn) | 1.9%
87 | COc1ccc(-c2cc(C3CCN(c4ncccc4[N+](=O)[O-])CC3)[nH]n2)cc1 | 59.7% (active)
88 | Cc1n[nH]c(C)c1S(=O)(=O)N1CCCC(C(=O)NCC2COc3ccccc3O2)C1 (stereo not drawn) | 51.6% (active)
89 | O=C1COc2ccc(C(=O)COC(=O)C3CC(O)CN3S(=O)(=O)c3ccc(Cl)cc3)cc2N1 (stereo not drawn) | -11.9%
90 | Cc1ccc(S(=O)(=O)N2CCC(C(=O)N[C@@H](C)C(=O)NCc3ccco3)CC2)cc1 | -10%
91 | O=C(CO/N=C/c1ccc(OC(F)F)cc1)NCc1ccc(F)cc1 | 2.4%
92 | CCc1nnc(NC(=O)c2nc3nccc(C)n3n2)s1 | -1.7%
93 | CC(C)Oc1ccc(CC(=O)NNC(=S)Nc2ccc(Br)cc2)cc1 | -117%
